Twelve molecules from PubChem BioAssay (NCATS) can be followed below.

Each structure is given as a SMILES string. Records with an inconclusive call do not appear. Calls of active or inactive are those of the source. Calls come from the whole dose curve; as a rule, active = well fitted curve in either direction with a large enough effect (not every such curve was filed as active); inconclusive = small, poorly fitted or top-dose-only effect, or another doubt; inactive = flat fitted curve, though single readings scatter.

For this test, the target named is Mitogen-activated protein kinase 10 (Mus musculus) (UniProt Q61831). Kind of test: JNK3 AlphaScreen Assay (AID 530).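 Note: kinase came from lysate of stimulated human HepG2 cells; signal reports phosphorylation of biotinylated GST-cJun 1-79 at Ser73 with 10 µM ATP.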 The conditions noted are these: JNK3 lysate, c-Jun phosphorylation; series mostly up to 57.1 µM. In outline:
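Inhibitors reduce antibody binding to phosphorylated biotin-cJun, lowering AlphaScreen luminescence. Lysates from HepG2 cells pre-activated by IL-1beta plus TNF-alpha supplied JNK3; compounds were titrated.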
(In Alpha technology, singlet oxygen from a donor bead excites a nearby acceptor bead.)
As for `CCn1c(=O)[nH]c2cc(Cl)c(Cl)cc21`, the result was inactive.
To `CCSC(=N)N` belongs “inactive”.
As to `O=c1[nH]c(=O)c2nc3ccccc3nc2[nH]1`, the molecule was called inactive.
To `OC1(c2ccc(Cl)cc2)CCN(Cc2c[nH]c3ccccc23)CC1` belongs “inactive”; to `CC(=O)NCCc1c[nH]c2ccc(O)cc12`, “inactive”; to `COc1ccc(-c2ccc(N)[n+](CCCC(=O)O)n2)cc1`, “inactive”.
To `COc1cc2c(CCNC(C)=O)c[nH]c2cc1O` belongs “inactive”; to `N#Cc1cc2nc(O)c(O)nc2cc1[N+](=O)[O-]`, “inactive”.
To `Cn1cc(C(=O)OCC2CCN(CCNS(C)(=O)=O)CC2)c2ccccc21` belongs “inactive”.
Turning to `Nn1nnc2ccccc21`, the call was inactive.
Regarding `O=C(N[C@@H](Cc1ccccc1)C(=O)CCl)OCc1ccccc1`, the outcome was inactive.
Under `CC[C@H](NC(=O)c1c(C)c(-c2ccccc2)nc2ccccc12)c1ccccc1` stands “inactive”.
